Drawing on PubChem BioAssay AID540317 (National Center for Advancing Translational Sciences (NCATS), 2011), this text covers Potency for 61 compounds.

Among all 390,000 compounds or so, about 2,200 (0.56%) were called active. Another 3% or so got no clear call; they are omitted. Calls come from the whole dose curve; as a rule, active = well fitted inhibition curve with a large enough effect; inconclusive = small, poorly fitted or top-dose-only effect; inactive = no such curve, though single readings can be large or run the other way. What follows is part of a selection rich in actives, with near analogues and random picks from the rest. A call without a number means that no potency is given here.
Potency is the fitted concentration of half-maximal effect.

The target in this assay is Chromobox protein homolog 1 (Homo sapiens) (UniProt P83916). The assay can be described thus: HTS for Inhibitors of HP1-beta Chromodomain Interactions with Methylated Histone Tails. Note: nearly all actives have a fitted effect of over 70% in size. The note with it: AlphaScreen HP1-beta / biotin-H3K9me3 peptide binding; series mostly up to 114 µM. The method, boiled down: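 HP1-beta protein (50 nM final) preincubated 30 min at room temperature with biotinylated H3(1-18)K9me3 peptide (50 nM) in PBS pH 7.4, 0.01% Tween-20, then compound added for 30 min. AlphaScreen streptavidin donor/nickel chelate acceptor beads (10 ug/mL final), 30 min dark, luminescence read.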
Chromobox protein homolog 1 (Homo sapiens), sequence (P83916 whole entry, looked up): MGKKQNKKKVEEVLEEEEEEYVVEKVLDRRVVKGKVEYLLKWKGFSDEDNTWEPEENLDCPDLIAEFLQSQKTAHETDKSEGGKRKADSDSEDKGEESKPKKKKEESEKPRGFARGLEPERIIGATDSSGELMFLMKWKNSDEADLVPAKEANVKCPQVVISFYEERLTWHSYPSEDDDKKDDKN
Consider `O=[N+]([O-])c1ccc(Oc2ccc(F)cc2Br)c2ccncc12`, for which the Potency is 50.1 µM (active).

As for `Cc1c(NC(=O)CCC2CCCCC2)cc(C(=O)N2CCOCC2)cc1[N+](=O)[O-]`, the Potency entry was “inactive”.

Consider `COC(=O)C1=C(C)N(c2ccc(Br)cc2)C(=O)/C1=C\c1ccco1`, for which the Potency is 44.7 µM (active).

For the compound `Cc1ccccc1Nc1c(-c2ccccc2)nc2ncccn12`, the Potency entry is “inactive”.

Consider `COc1ccc(OCCCn2c(C3CC(=O)N(c4ccc(F)cc4)C3)nc3ccccc32)cc1` (stereo unspecified), for which the Potency result was “inactive”.

In the case of `Cc1ccc(C)c(N2C(=O)N(Cc3c(F)cccc3Cl)c3ccccc3S2(=O)=O)c1`, the Potency entry was “inactive”.

In the case of `COC(=O)c1cc(NC(=O)c2cnc(SC)nc2-c2ccccc2)cc(C(=O)OC)c1`, the Potency entry is “inactive”.

Take `CN(Cc1ccccc1)C(=O)c1cc2c(=O)n(C)c3ccccc3c2s1`: the Potency result was “inactive”.

On to `COc1ccc2c(c1)CCc1c(C(=O)Nc3cc(C)ccc3O)noc1-2`, for which the Potency entry is “inactive”.

Take `Cc1ccc(NC(=O)NC(C)c2c(-n3cccc3)sc(C)c2C)c(C)c1` (stereo unspecified): the Potency entry is “inactive”.

For the compound `Cc1cc(C)cc(NC(=O)CSc2nc3nccnc3c(=O)n2CCc2c[nH]c3ccccc23)c1`, the Potency result is “inactive”.

In the case of `O=C1CN(Cc2ccccc2)S(=O)(=O)c2ccccc21`, the Potency result is “inactive”.

For the compound `CC(C)(C)C(=O)OCc1nc(-c2ccc(O)c(O)c2)cs1`, the Potency was 70.8 µM (active).

With `Cc1ccccc1CS(=O)(=O)CC1Nc2ccc(C(=O)NCc3ccc(Cl)cc3)cc2NC1=O` (stereo unspecified), the Potency entry is “inactive”.

For the compound `CCN1/C(=C/C(=S)Nc2ccccc2)Sc2ccccc21`, the Potency was 50.1 µM (active).

In the case of `CSc1nc(-c2ccccc2Cl)nc2c1Cc1c(CO)cnc(C)c1O2`, the Potency entry was “inactive”.

As for `COc1ccc(N2CCN(C(=O)c3cccs3)CC2)cc1`, the Potency result was “inactive”.

Turning to `O=C(CN1CCCCCC1)Nc1ccc(Br)cc1Br`, the Potency result is “inactive”.

For the compound `O=C(O)C(c1ccccc1)N1C(=O)/C(=C\c2ccc(-c3cccc(Cl)c3)o2)SC1=S` (stereo unspecified), the Potency is 39.8 µM (active).

Consider `O=c1[nH]c2ccccc2n2c(-c3ccccc3)nnc12`, for which the Potency was 5.62 µM (active).

In the case of `CC1=C(c2ccc(C)c(C)c2)S(=O)(=O)NC1=NCc1ccccc1Cl`, the Potency result was “inactive”.

For the compound `COc1ccc(C2/C=C\CN(Cc3ccco3)C(C)C(=O)N2Cc2ccc(F)cc2)cc1` (stereo unspecified), the Potency entry is “inactive”.

On to `Cc1ccc2cccc(NC(=O)c3cccc4ccccc34)c2n1`, for which the Potency result is “inactive”.

Take `Oc1ccc2ccccc2c1N=Nc1nccs1`: the Potency was 6.31 µM (active).

On to `O=C(NC1=CC(=O)c2ccccc2C1=O)c1ccccc1`, for which the Potency was 22.4 µM (active).

For the compound `CC(=O)N1CCCc2cc(S(=O)(=O)Nc3ccc(Cl)cc3F)ccc21`, the Potency result was “inactive”.

In the case of `CC1(C)CCc2cc(S(=O)(=O)N3CCN(c4nc(-c5cccs5)nc5ccccc45)CC3)ccc2O1`, the Potency entry is “inactive”.

Take `CN(C)c1ccc(CSc2ccccc2)cc1`: the Potency is 39.8 µM (active).

As to `CCN(CC)S(=O)(=O)c1cccc(NC(=O)c2ccc(S(=O)(=O)N3CCCC3)cc2)c1`, the Potency result was “inactive”.

For the compound `CCOc1cccc(NC(=O)c2ccc(F)c(S(=O)(=O)N(CC)c3cccc(C)c3)c2)c1`, the Potency entry is “inactive”.

On to `Cc1ccccc1C(=O)N(Cc1ccc(N(C)C)cc1)CC1CCCO1` (stereo unspecified), for which the Potency entry was “inactive”.

As to `Cc1noc(C)c1S(=O)(=O)Nc1ccc(C(=O)N2CCN(c3ccc(F)cc3)CC2)cc1`, the Potency entry was “inactive”.

Regarding `COc1ccc(CNC(=O)C2CCC(CNc3c(N4CCOCC4)c(=O)c3=O)CC2)cc1` (stereo unspecified), the Potency entry is “inactive”.

`Cc1ccc(Cl)cc1NC(=O)NC1COc2ccccc2C1` (stereo unspecified): the Potency entry is “inactive”.

Consider `COc1cccc(-c2n[nH]c3c2C(c2cccc(O)c2)N(C)C3=O)c1` (stereo unspecified), for which the Potency result was “inactive”.

For the compound `Cc1cccc(N2CCN(C(=O)c3ccccc3NC(=O)C3CCCCC3C(=O)O)CC2)c1` (stereo unspecified), the Potency entry was “inactive”.

For `Cc1cccc(-n2ncc(C(=O)N3CCc4ccccc4C3)c2C2CCN(C(=O)OC(C)(C)C)CC2)c1`, the Potency result was “inactive”.

With `Cc1ccc(Cl)cc1NC(=O)CSc1nccn1C`, the Potency result is “inactive”.

For `C=CCn1c(CCc2ccc(OC(C)C)cc2)n[nH]c1=S`, the Potency entry is “inactive”.

In the case of `COc1ccc(N2CCC(N3CCN(C)C(CCO)C3)CC2)cc1` (stereo unspecified), the Potency entry was “inactive”.

For the compound `Cc1cc(NS(=O)(=O)c2ccc(NC(=O)c3ccccc3C)cc2)nc(C)n1`, the Potency result was “inactive”.

For `CCC(=O)N1CCc2cc(S(=O)(=O)NC(C(=O)Nc3ccc(C(C)=O)cc3)C(C)C)ccc21` (stereo unspecified), the Potency result is “inactive”.

Regarding `CCC(C)N1C(=O)S/C(=C/c2ccc(Sc3nc4ccccc4[nH]3)o2)C1=O` (stereo unspecified), the Potency result was “inactive”.

Turning to `COc1cc(OC)c2c(c1C(CCN1CCCCC1)c1ccc(N(C)C)cc1)OC(=O)CC2c1ccc(N(C)C)cc1` (stereo unspecified), the Potency result was “inactive”.

As for `COc1ccc(CCNC(=O)CCCCn2c(=O)c3ccccc3n(Cc3ccccc3)c2=O)cc1OC`, the Potency entry was “inactive”.

Consider `Cc1cc(C)c(/C=C/c2onc(C)c2S(=O)(=O)N2CCC(C(=O)Nc3ccc(Cl)cc3C)CC2)c(C)c1`, for which the Potency entry was “inactive”.

Regarding `COc1ccc(C(=O)COC(=O)CCCC(=O)Nc2cc(C(F)(F)F)ccc2Cl)cc1`, the Potency result is “inactive”.

With `Cc1ccc(NC(=O)C(=O)NCC(c2cccnc2)N2CCOCC2)cc1` (stereo unspecified), the Potency entry is “inactive”.

For `Cc1nnc(C)n1-c1ccc(C(=O)Nc2cccc(Br)c2)cc1`, the Potency result is “inactive”.

Take `O=C(Nc1ccc(Br)cc1)c1ccc(Br)c(S(=O)(=O)NCc2ccccc2)c1`: the Potency entry is “inactive”.

For the compound `O=C1C=CC(=O)N1c1ccc(N2CCCCC2)cc1`, the Potency is 15.8 µM (active).

Consider `COc1ccc(Cl)cc1NC(=O)CSc1nc(-c2cccs2)cc(C(F)(F)F)n1`, for which the Potency result is “inactive”.

Regarding `Cc1cc(N=Nc2ccc3ccccc3c2)ccc1O`, the Potency was 50.1 µM (active).

Regarding `Cc1ccc(OCC(=O)Oc2ccccc2[N+](=O)[O-])cc1`, the Potency entry is “inactive”.

As to `CCOC(=O)C1CCCN(C(=O)c2ccc(-n3ccc4ccccc43)s2)C1` (stereo unspecified), the Potency entry is “inactive”.

Take `COc1ccc(CNC(=O)c2ccc3c(O)c(S(=O)(=O)c4ccccc4)c(=O)[nH]c3c2)cc1`: the Potency result is “inactive”.

As for `Cc1ccc(Cl)cc1N(C)C(=O)Cn1nc(Cc2cccnc2)c2ccccc2c1=O`, the Potency entry was “inactive”.

As for `CCN1/C(=C\c2ccc3ccccc3[n+]2CC)Sc2cc(C)ccc21`, the Potency result is “inactive”.

Take `OCCNc1ncnc2oc(-c3ccco3)c(-c3ccco3)c12`: the Potency result is “inactive”.

`Cc1ccccc1Nc1c([N+](=O)[O-])ccc2nonc12`: the Potency entry is “inactive”.

Regarding `Cc1cccc(N2CCN(C(=O)Cn3ncc4c5ccccc5n(C)c4c3=O)CC2C)c1` (stereo unspecified), the Potency entry is “inactive”.
